Experimental findings from PubChem BioAssay (NCI) are described below.

Each structure is given as a SMILES string. Compounds without any hit were thinned out: in the full panel of roughly 83,000, 20% have a hit.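 Cell lines were cultured in 96-well plates, exposed to a single compound concentration, and assessed for percent growth 48 hours later.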 Values without a mark were called inactive. Active and inactive are the calls of the source. How the source made its calls: active means growth percent below 10; inactive means the rest.

Holding throughout (test): NCI-60 one-dose screen, 48 h (100 = growth as untreated, 0 = no growth, -100 = all killed)
The subject of one assay is A549/ATCC NSCLC. Particulars: 10 µM unless noted.
A further assay deals with K-562 leukemia. Particulars: 10 µM unless noted.
A further assay has as its system SF-295 CNS. Particulars: 10 µM unless noted.
The next assay relates to SF-539 CNS. Particulars: 10 µM unless noted.
In a further assay the test system is UACC-257 melanoma. Particulars: 10 µM unless noted.
The subject of the next assay is HCT-15 colon. Particulars: 10 µM.
The subject of a further assay is SNB-75 CNS. Particulars: 10 µM unless noted.
In a further assay the test system is PC-3 prostate. Particulars: 10 µM unless noted.
Another assay concerns SK-MEL-5 melanoma. Particulars: 10 µM unless noted.
A further assay concerns ACHN renal. Particulars: 10 µM unless noted.
The next assay concerns A498 renal. Particulars: 10 µM unless noted.
Another assay deals with HL-60(TB) leukemia. Particulars: 10 µM unless noted.
A further assay concerns OVCAR-8 ovarian. Particulars: 10 µM unless noted.
The next assay has as its system OVCAR-4 ovarian. Particulars: 10 µM unless noted.
The next assay relates to IGROV1 ovarian. Particulars: 10 µM.
Another assay relates to HS 578T breast. Particulars: 10 µM unless noted.
The subject of another assay is T-47D breast. Particulars: 10 µM unless noted.
A further assay has as its system HCC-2998 colon. Particulars: 10 µM unless noted.
The test system of the next assay is HT29 colon. Particulars: 10 µM unless noted.
The test system of another assay is SK-MEL-2 melanoma. Particulars: 10 µM unless noted.

In the case of `C=CC(O)CN1CC1CC` (stereo unspecified), the growth with A549/ATCC NSCLC is 92.8%; with K-562 leukemia, 101%; with SF-295 CNS it was 102%; in the assay on SF-539 CNS, 98%; with UACC-257 melanoma, 88.6%; with HCT-15 colon it was 102%. Also, the growth was 85.1% in the assay with SNB-75 CNS; 98.1% in the assay with PC-3 prostate; 115% in the assay on SK-MEL-5 melanoma; 102% in the assay with ACHN renal; 89.5% in the assay on A498 renal; 101% in the assay with HL-60(TB) leukemia. Also, the growth in the assay with OVCAR-8 ovarian is 89.1%; in the assay on OVCAR-4 ovarian it was 112%; in the assay on IGROV1 ovarian, 108%; with HS 578T breast it was 97.3%; in the assay with T-47D breast it was 101%; in the assay with HCC-2998 colon, 96.2%.

With `O=[N+]([O-])c1cccc([As]=[As]c2cccc([N+](=O)[O-])c2)c1` (stereo unspecified), the growth was -75.2% (active) in the assay with A549/ATCC NSCLC; -21.7% (active) in the assay with K-562 leukemia; -99.7% (active) in the assay on SF-539 CNS; -94.4% (active) with UACC-257 melanoma; -83.5% (active) in the assay with HCT-15 colon; -61.6% (active) in the assay on HT29 colon. In addition, the growth in the assay with SNB-75 CNS was -100% (active); in the assay on PC-3 prostate it was -84.8% (active); in the assay on SK-MEL-5 melanoma it was -100% (active); with SK-MEL-2 melanoma, -91.4% (active); in the assay on ACHN renal it was -100% (active); in the assay with A498 renal it was -98.8% (active). In addition, the growth in the assay on HL-60(TB) leukemia was -57% (active); with OVCAR-8 ovarian, -70% (active); in the assay with OVCAR-4 ovarian, -99.2% (active); in the assay with IGROV1 ovarian, -57.8% (active); in the assay with HS 578T breast it was 6.73% (active); in the assay on T-47D breast, -58.3% (active). For the same compound, the growth in the assay on HCC-2998 colon was -90.6% (active).

In the case of `Cc1cc(C)nc(C)c1.[Cl][Hg][Cl]`, the growth in the assay on A549/ATCC NSCLC was 97.2%; in the assay with K-562 leukemia, 83.6%; in the assay on SF-295 CNS it was 94.9%; with SF-539 CNS, 103%; with UACC-257 melanoma, 93.8%; with HCT-15 colon, 101%. In addition, the growth in the assay with HT29 colon is 95.7%; in the assay with SNB-75 CNS, 96%; in the assay with PC-3 prostate, 95.4%; with SK-MEL-5 melanoma, 106%; in the assay with SK-MEL-2 melanoma, 98.7%; in the assay with ACHN renal it was 101%. Besides, the growth in the assay with A498 renal was 120%; with HL-60(TB) leukemia it was 93.7%; with OVCAR-8 ovarian, 100%; in the assay with OVCAR-4 ovarian it was 103%; with IGROV1 ovarian, 106%; in the assay with HS 578T breast, 108%. Further, the growth in the assay on T-47D breast was 81.8%; with HCC-2998 colon it was 114%.

With `O=C(/C=C/c1ccccc1)N[C@@H](CO)Cc1cnc[nH]1`, the growth in the assay on K-562 leukemia was 107%; in the assay on SF-295 CNS it was 98.9%; in the assay with SF-539 CNS, 95.6%; in the assay on HCT-15 colon, 98.6%; in the assay with HT29 colon it was 105%; with SNB-75 CNS, 94.3%. Also, the growth in the assay on PC-3 prostate was 97.9%; with SK-MEL-5 melanoma, 103%; with SK-MEL-2 melanoma, 102%; in the assay on ACHN renal, 96.4%; in the assay on A498 renal it was 115%; in the assay on HL-60(TB) leukemia it was 98.8%. Further, the growth was 99.8% with OVCAR-8 ovarian; 96.8% with OVCAR-4 ovarian; 92.9% with IGROV1 ovarian; 116% in the assay on HS 578T breast; 104% in the assay with T-47D breast; 112% with HCC-2998 colon.

`Cc1cc([N+](=O)[O-])c(Cl)cc1NS(=O)(=O)c1ccccc1`: the growth was 71% in the assay with K-562 leukemia; 65.7% with SF-295 CNS; 60.6% with SF-539 CNS; 73.1% with HCT-15 colon; 82.1% in the assay with HT29 colon; 64.1% in the assay on SNB-75 CNS. The growth in the assay with PC-3 prostate is 81.2%; with SK-MEL-5 melanoma, 43.6%; in the assay with SK-MEL-2 melanoma, 55.5%; in the assay with ACHN renal it was 83.1%; in the assay with A498 renal it was 67.2%; in the assay on HL-60(TB) leukemia, 57.3%. Also, the growth in the assay with OVCAR-8 ovarian was 78.1%; in the assay with OVCAR-4 ovarian, 71.4%; in the assay with IGROV1 ovarian it was 85%; in the assay on HS 578T breast, 72.5%; with T-47D breast it was 59.5%; with HCC-2998 colon it was 80.6%.

`O=C(NCCNC(=O)c1ccc([As](O)O)cc1)c1ccc([As](O)O)cc1`: the growth in the assay with A549/ATCC NSCLC is 109%; with K-562 leukemia it was 116%; in the assay with SF-295 CNS it was 107%; in the assay with SF-539 CNS it was 102%; in the assay with UACC-257 melanoma, 103%; in the assay on HCT-15 colon it was 107%. For the same compound, the growth is 112% with HT29 colon; 87.5% with SNB-75 CNS; 94.6% in the assay with PC-3 prostate; 95.6% with SK-MEL-5 melanoma; 103% in the assay with SK-MEL-2 melanoma; 106% with ACHN renal. The growth with A498 renal is 92%; in the assay with HL-60(TB) leukemia it was 105%; with OVCAR-8 ovarian it was 103%; in the assay on OVCAR-4 ovarian it was 105%; in the assay on IGROV1 ovarian, 110%; in the assay on HS 578T breast, 91.7%. The growth in the assay on T-47D breast and with HCC-2998 colon was 100% in each case.

`CC(C)(C)N(Cc1ccccc1)N=O`: the growth in the assay with A549/ATCC NSCLC is 93.9%; with K-562 leukemia, 101%; with SF-295 CNS, 100%; with SF-539 CNS, 99%; in the assay with UACC-257 melanoma, 92.1%; with HCT-15 colon, 103%. For the same compound, the growth with HT29 colon was 104%; in the assay with SNB-75 CNS it was 86.5%; in the assay on PC-3 prostate, 98.7%; with SK-MEL-5 melanoma, 99.1%; with SK-MEL-2 melanoma it was 94.6%; with ACHN renal, 104%. For the same compound, the growth was 95.4% in the assay on A498 renal; 106% in the assay with HL-60(TB) leukemia; 95.7% in the assay with OVCAR-8 ovarian; 98.2% with OVCAR-4 ovarian; 103% in the assay with IGROV1 ovarian; 109% in the assay on HS 578T breast. Also, the values for the growth in the assay on T-47D breast and in the assay with HCC-2998 colon were 97.3% and 110%, respectively.

For `CC(C)Nc1ccc(Nc2ccccc2)cc1`, the growth is 24.1% in the assay with A549/ATCC NSCLC; 24.6% with K-562 leukemia; 12.5% in the assay with SF-295 CNS; 26.1% with SF-539 CNS; 47.5% in the assay on UACC-257 melanoma; 84.3% with HCT-15 colon. Also, the growth is 7.96% (active) in the assay with HT29 colon; 29.8% in the assay with SNB-75 CNS; 9.1% (active) with PC-3 prostate; 57.9% with SK-MEL-5 melanoma; 80.5% in the assay with SK-MEL-2 melanoma; 30.5% in the assay with ACHN renal. The growth is 65.9% in the assay with A498 renal; 69.3% in the assay on HL-60(TB) leukemia; 28.1% in the assay with OVCAR-8 ovarian; 28.3% in the assay with OVCAR-4 ovarian; 27% with IGROV1 ovarian; 17.9% with HS 578T breast. Also, the figures for the growth in the assay on T-47D breast and in the assay with HCC-2998 colon were 42.9% and 49.6%, respectively.

Regarding `CCC(/C=C(C)/C=C/C(=O)c1c(O)c(-c2ccc(O)cc2)c[nH]c1=O)CO` (stereo unspecified), the growth in the assay on A549/ATCC NSCLC is 90.2%; in the assay with K-562 leukemia, 7.07% (active); in the assay with SF-295 CNS, 81.1%; in the assay with SF-539 CNS, 77.4%; in the assay with UACC-257 melanoma, 92.4%; in the assay with HCT-15 colon, 91.6%. In addition, the growth is 107% in the assay on HT29 colon; 91.3% in the assay on SNB-75 CNS; 27.7% in the assay on PC-3 prostate; 99.9% in the assay with SK-MEL-5 melanoma; 88.7% with SK-MEL-2 melanoma; 104% with ACHN renal. The growth in the assay on A498 renal was 70.9%; in the assay on HL-60(TB) leukemia it was 4.76% (active); with OVCAR-8 ovarian, 92.4%; in the assay on HS 578T breast, 83.8%; with T-47D breast, 92.6%; with HCC-2998 colon it was 106%.
